Experimental findings from PubChem BioAssay AID1508611 (The Scripps Research Institute Molecular Screening Center, 2020) are described below.

SMILES strings stand for the structures. The whole screen tested about 6,700 compounds, of which about 20 (0.3%) were called active.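 Rule for the calls: active = mean percent activation in the counterscreen above 29.09%; inactive = the rest.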 The entries come from a sample that favours actives as a whole.

The target of the assay is Glucose-dependent insulinotropic receptor (Homo sapiens) (UniProt Q8TDV5). The experiment in a line: off-target GPR119 activation – cell-based, PathHunter beta-arrestin, luminescence, triplicate, counter-screen for GPR151 activator project (AID 1508611). The note with it: GPR119 PathHunter beta-arrestin cells, 90 min, at 11.2 µM, hits give high values, 0 = compound-well median, 100 = enzyme-acceptor control.
Sequence of Glucose-dependent insulinotropic receptor (Homo sapiens) (Q8TDV5 whole entry, looked up): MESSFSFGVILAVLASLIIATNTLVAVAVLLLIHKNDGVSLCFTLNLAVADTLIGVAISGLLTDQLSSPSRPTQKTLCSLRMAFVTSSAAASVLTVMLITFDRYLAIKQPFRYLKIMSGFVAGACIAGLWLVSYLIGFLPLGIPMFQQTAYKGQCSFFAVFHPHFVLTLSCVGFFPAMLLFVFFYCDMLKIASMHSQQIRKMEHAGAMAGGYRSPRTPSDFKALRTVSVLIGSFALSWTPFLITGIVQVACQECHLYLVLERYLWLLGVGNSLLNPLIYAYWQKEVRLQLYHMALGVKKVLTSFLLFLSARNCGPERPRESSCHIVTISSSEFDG
For the compound `CC(=O)c1cccc(-c2nc(Nc3ccc(Oc4ccccc4)cc3)c3ncn(-c4ccsc4)c3n2)c1`, the activation was 1.29% (inactive).

`COc1ccccc1C1CCCN1C(=O)C1CCN(c2nc(C)c3ccccc3n2)CC1` (stereo not given): the activation was 0.39% (inactive).

Regarding `O=C(CN1C(=O)c2ccccc2C1=O)NC(c1ccccc1)c1ccc(Br)cc1` (stereo not given), the activation was -12.4% (inactive).

As to `O=C(NCc1ccsc1)c1ccc(-n2cccc2)cc1`, the activation is -3.28% (inactive).

Turning to `COc1ccc(Nc2nc(-c3ccc(F)cc3)cs2)c(OC)c1`, the activation is 5.77% (inactive).

As to `O=CN1CCN(CCC(=O)Nc2ccccc2)CC1`, the activation was -6.54% (inactive).

On to `COc1ccc(OC)c(NC(=O)CN(c2cccc(C)c2C)S(C)(=O)=O)c1`, for which the activation was -9.68% (inactive).

As to `CCOc1cc2c(cc1OCC)C(c1ccc3ccccc3c1)NCC2` (stereo not given), the activation was -1.89% (inactive).

As to `CSc1nc(N)nc2nc[nH]c12`, the activation is -1.61% (inactive).

Consider `O=[N+]([O-])c1ccc2ncnc(Nc3cccc(C(F)(F)F)c3)c2c1`, for which the activation is 9% (inactive).

As to `CCOC(=O)c1cccc(NC(=O)CCCOc2ccc(OC)cc2)c1`, the activation is -2.39% (inactive).

As for `O=C(Nc1ccc2[nH]ncc2c1)N1CCCNCC1`, the activation was 3.8% (inactive).

Take `COc1ccc(C=C(C#N)C#N)c(CSc2ccccn2)c1`: the activation is 14.8% (inactive).

In the case of `CSc1ncc(C(=O)NCCc2c[nH]c3ccccc23)c(C)n1`, the activation is -0.1% (inactive).

Turning to `CCCCOC(=O)C1=C(C)NC2=C(C(=O)CCC2)C1c1cccc([N+](=O)[O-])c1` (stereo not given), the activation was -13.7% (inactive).

As to `COC(=O)CN1C=C(C(=O)OC)C(c2ccc(OC)c(O)c2)C(C(=O)OC)=C1`, the activation is 20.6% (inactive).

Turning to `Cc1ccc(S(=O)(=O)Cn2nnnc2CN2CCN(c3ccccc3F)CC2)cc1`, the activation was 8.39% (inactive).

`CN(CC(=O)Nc1cccc2c1CCCC2)S(=O)(=O)c1ccc(Cl)cc1`: the activation is -16% (inactive).

Consider `Cc1cc(CN(C)Cc2ccc(OCC(O)CN(C)Cc3ccccc3)cc2)n[nH]1` (stereo not given), for which the activation is -0.59% (inactive).

In the case of `CCOC(=O)C1=CN(C)C=C(C(=O)OCC)C1c1ccc(OC)cc1`, the activation is 7.33% (inactive).

Consider `NC(=O)C1CCN(C(=O)c2ccc(-c3ccccc3)cc2)CC1`, for which the activation was -13.1% (inactive).

As to `Cc1cc(N2CCOCC2)ccc1C=C1C(=O)c2ccccc2C1=O`, the activation was 1.45% (inactive).

For `CCC(=O)Nc1cc(C(=O)O)ccc1C`, the activation was 0.03% (inactive).

Regarding `Cc1[nH][nH]c(=O)c1C(c1ccc(-c2ccc(F)cc2[N+](=O)[O-])o1)c1c(C)[nH][nH]c1=O`, the activation was 9% (inactive).

In the case of `O=C(CN1C(=O)CCC1=O)Nc1ccc(S(=O)(=O)N2CCOCC2)cc1`, the activation is 9.75% (inactive).

On to `CCN(CC)c1nc(Nc2cc(OC)c(OC)c(OC)c2)nc(N2CCOCC2)n1`, for which the activation is -4.38% (inactive).

Take `Cc1nc2nc(SCc3ccc([N+](=O)[O-])cc3)nn2c(C)c1Cc1c(F)cccc1Cl`: the activation was 15.8% (inactive).

As for `Cn1c(=O)c2c(nc(SCC(=O)O)n2Cc2ccc(F)cc2)n(C)c1=O`, the activation was -2.28% (inactive).

Take `COC(=O)[C@@H]1CC[C@H](C)[C@@H](c2ccc(C)cc2)N1C(=O)c1ccc(/C=N/O[C@H](C)c2cn([C@@H]3COC[C@H]3O)nn2)cc1`: the activation is -5.11% (inactive).

`CCCn1ncc(CN2CCCC(N3CCC(CO)CC3)C2)c1C` (stereo not given): the activation is 1.74% (inactive).

`O=C(Cc1cccs1)NCCC1=CCCCC1`: the activation is 0.59% (inactive).

For the compound `CC(=O)c1c(C)[nH]c(C(=O)N2CCN(c3ccc(Cl)cc3)CC2)c1C`, the activation was 2.38% (inactive).

Regarding `O=C(COc1ccc(CO)cc1)Nc1ccc(Cl)c(Cl)c1`, the activation was -3.53% (inactive).

With `O=C(CN1C(=O)S/C(=C\c2ccc(Cl)s2)C1=O)Nc1ccccc1F`, the activation was -11% (inactive).

Consider `CC(C)N1CCc2c(sc(NC(=O)Cc3ccccc3)c2C#N)C1`, for which the activation is -3.52% (inactive).

As to `N#Cc1ccc(N2CCN(CCCNC(=O)Nc3ccccc3)CC2)cc1`, the activation was -8.24% (inactive).

With `Cc1ccc(N2C(=O)CC(N3CCN(Cc4ccc(Cl)cc4)CC3)C2=O)cc1Cl` (stereo not given), the activation was 6.82% (inactive).

`CC1=C(C(=O)Nc2cccc(F)c2)C(c2ccccn2)C2=C(CCCC2=O)N1` (stereo not given): the activation is 0.3% (inactive).

With `COc1ccc(OC)c(/C=N/n2nnnc2N)c1`, the activation was -3.22% (inactive).

For `O=C(Nc1ccc(NC(=O)c2cccc3c(Br)cccc23)cc1)c1ccco1`, the activation is 16.8% (inactive).

In the case of `COc1cccc(/C=C2/C(=O)NC(=O)N(c3ccccc3F)C2=O)c1`, the activation is 15.2% (inactive).

Take `CC(=O)NC(CC(=O)O)c1ccc(F)cc1` (stereo not given): the activation is 3.48% (inactive).

Consider `O=C(N/N=C/c1cc(Cl)ccc1O)c1cc(-c2ccccc2)n[nH]1`, for which the activation is -13.8% (inactive).

On to `O=C(COc1ccc(Br)cc1CO)NCC(F)(F)F`, for which the activation was 5.45% (inactive).

With `CCOc1ccc(C(=O)Nc2nnc(CC)s2)cc1[N+](=O)[O-]`, the activation is -8.62% (inactive).

With `COc1cc(Nc2ccnc(Nc3ccc(N4CCOCC4)cc3)n2)cc(OC)c1OC`, the activation was 31.6% (active).

On to `CC(=O)Nc1nnc(CCOCC(C)OCCc2nnc(NC(C)=O)s2)s1` (stereo not given), for which the activation was 12.3% (inactive).

Take `CCN(CC)S(=O)(=O)c1ccc(C)c(NS(=O)(=O)c2cccc(C#N)c2)c1`: the activation is -6.36% (inactive).

Regarding `CC(C)(C)OC(=O)N1CCC[C@H](Cn2cc(C(=O)O)nn2)C1`, the activation was 2% (inactive).

As for `CC(=O)Nc1nc(C(=O)Nc2nc(-c3sc(C)nc3C)cs2)cs1`, the activation is 13.5% (inactive).

Take `CCc1ccc(S(=O)(=O)NCCOc2cc(N3CCOCC3)ncn2)cc1`: the activation was 0.5% (inactive).

For `Oc1ccc(Cn2cc[nH]c2=S)cc1`, the activation was -8.52% (inactive).

As to `Cc1cccc(-n2nc3c(c2NC(=O)CCC2CCCCC2)CS(=O)(=O)C3)c1C`, the activation was 7.21% (inactive).

As to `CN1CC(=O)N2CCN(C(=O)OCc3ccccc3)C[C@@H]2C1=O`, the activation was 1.78% (inactive).

For `COCC(=O)Nc1c(I)c(C(=O)NCC(O)CO)c(I)c(C(=O)N(C)CC(O)CO)c1I` (stereo not given), the activation is -9.51% (inactive).

As to `CCOC(=O)c1cccc(NC(=O)/C=C/c2ccccc2)c1`, the activation is 2.43% (inactive).

As for `CO[C@@H]1COC(=O)[C@@H](C)COC(=O)[C@H](C)NC(=O)C/C=C/[C@H]1C`, the activation is 10.4% (inactive).

On to `CCOc1ccc(/C=C2N=C(/C=C/c3cccc(Cl)c3Cl)OC\2=O)cc1`, for which the activation was 0.65% (inactive).

`O=C(Nc1cccc(N2CCC(NCc3ccon3)CC2)c1)c1cccnc1`: the activation was 18.2% (inactive).

For `O=C(CSc1ccc(F)cc1)Nc1cccc2ccccc12`, the activation was -0.98% (inactive).

In the case of `CC1(C(=O)Nc2cccc(C(F)(F)F)c2)CC2c3ccccc3C1c1ccccc12` (stereo not given), the activation was 0.35% (inactive).

Consider `CCOc1cc(C2C3=C(CCCC3=O)NC3=C2C(=O)CCC3)cc(Br)c1OCC`, for which the activation was 8.25% (inactive).

On to `OCCC1CN(Cc2ccc3cc(F)ccc3n2)CCN1C1CCCC1` (stereo not given), for which the activation was 11.7% (inactive).

Consider `C=CCn1c(=O)c2ccc(C(=O)NCc3ccc4c(c3)OCO4)cc2n(CC(N)=O)c1=O`, for which the activation is 5.23% (inactive).

`O=C(CCc1nnc(CCCCc2ccccc2)o1)N1CCC(N2CCSCC2)CC1`: the activation is 0.58% (inactive).

Turning to `CCOc1ccccc1-c1cc(C(=O)N2CCOCC2)c2ccccc2n1`, the activation is -4.4% (inactive).

With `CC12CCC(C(=O)Nc3ncc(Cl)cc3Cl)(CC1=O)C2(C)C` (stereo not given), the activation was -5.44% (inactive).

With `CC(C)CNc1nc2c(c(=O)[nH]c(=O)n2C)n1CC(C)O` (stereo not given), the activation was 5.13% (inactive).

In the case of `Cc1ccc(C(C)C)c(OCCCn2ccnc2)c1`, the activation is 0.47% (inactive).

Consider `Cc1ccc2cc(C#N)c(SCCO)nc2c1`, for which the activation was -5.53% (inactive).

`Cc1nc(-c2cccc(NC(=O)C3CC(=O)c4ccccc43)c2)cs1` (stereo not given): the activation was 4.74% (inactive).

Consider `Cc1ccc(-c2nnc(N3CCOCC3)c3ccccc23)cc1S(=O)(=O)N1CCN(C)CC1`, for which the activation is -11.5% (inactive).

On to `CC(=O)Oc1cccc(N2C(=O)C3C4c5ccccc5C(C)(c5ccccc54)C3C2=O)c1` (stereo not given), for which the activation was -7.48% (inactive).

For the compound `O=C(COc1ccc([N+](=O)[O-])cc1)Nc1ccc2oc(-c3cccc(F)c3)nc2c1`, the activation was -7.11% (inactive).

For the compound `O=C(O)/C=C/c1ccccc1Cl`, the activation is -5.81% (inactive).

`O=C(N/N=C/c1cccc(Cl)c1Cl)c1cccs1`: the activation was -19.1% (inactive).

On to `COCCN1C(=O)CC(CC(=O)NCc2nc3ccccc3[nH]2)(c2ccccc2C)C1=O` (stereo not given), for which the activation is 3.87% (inactive).

Regarding `CCOC(=O)Cc1coc(NC(=O)c2ccc(Cl)cc2)n1`, the activation was 16.4% (inactive).

For `COc1ccc(C2(C)NC(=O)N(CC(=O)Nc3ccc4ccccc4c3)C2=O)cc1` (stereo not given), the activation is 5.1% (inactive).

Regarding `CC1(c2ccccc2NC(=O)c2ccc([N+](=O)[O-])cc2)CC1`, the activation was 0.99% (inactive).

For `O=C(c1ccccc1)N1CCCCC(Sc2ncnc3sc4c(c23)CCCC4)C1=O` (stereo not given), the activation is 0.65% (inactive).

In the case of `NC(=S)N/N=C/c1ccc([N+](=O)[O-])cc1`, the activation is 6.78% (inactive).

As for `CCCN1C(=O)c2ccc(C(=O)Nc3ccc(C(C)=O)cc3)cc2C1=O`, the activation was 0.52% (inactive).

Turning to `COc1ccc(OC)c(NC(=S)Nc2ccccn2)c1`, the activation is -19.3% (inactive).

For `CS(=O)(=O)N(CC(=O)Nc1ccc(F)cc1F)c1ccc(F)cc1`, the activation was -2.79% (inactive).

On to `Cc1cnc(Nc2ccc(N3CCOCC3)cc2)nc1NCc1cccc(C(F)(F)F)c1`, for which the activation is 15.3% (inactive).

Turning to `COc1cccc(/C=C(\C#N)c2nc3ccc(C)cc3[nH]2)c1OC`, the activation was 17.6% (inactive).

Consider `COc1cc(/C=N/N=C2/NC(=O)CS2)ccc1OC(=O)c1ccccc1C`, for which the activation is -7.49% (inactive).

As for `COCCNC(=S)N1CCN(c2ccccc2OC)CC1`, the activation is -11.2% (inactive).

For `CCc1ccc(NS(=O)(=O)c2ccc(Cl)cc2)cc1`, the activation is 1.55% (inactive).
